Experimental data taken from article PMC10214531.

Molecular target: Guanine nucleotide-binding protein G(I)/G(S)/G(T) subunit beta-1 (UniProt P62873)
Assay: cross-link between two proteins; cross-linking mass spectrometry

## Guanine nucleotide-binding protein G(I)/G(S)/G(O) subunit gamma-2, P59768
  listed as a hit: yes
